Consider 40 molecules from PubChem BioAssay (Tox21).

Molecules are shown by their SMILES. Values without a mark were called inactive. Where a call stands in place of a potency, no number is given. Calls of active or inactive are those of the source. Calls come from the whole dose curve; as a rule, active = well fitted curve in the direction sought with a large enough effect in the repeat runs; inconclusive = weak or mixed curves; inactive = flat fitted curve, though single readings scatter.
Potency is the fitted concentration of half-maximal effect; tags give direction and shape of the fitted curve or compound fluorescence and quenching.

The assay in a line: qHTS assay to test for compound auto fluorescence at 535 nm (green) in HEK293 cell free culture (AID 720682). The settings on record: cell-free medium, green autofluorescence 485/535 nm; series mostly up to 91.3 µM. The source says:
U.S. Tox21 Program National Center for Advancing Translational Sciences [NCATS] NIH Chemical Genomics Center [NCGC] U.S. Environmental Protection Agency [EPA] National Institutes of Environmental Health Sciences [NIEHS] National Toxicology Program [NTP] U.S. Food and Drug Administration [FDA] Tox21 Assay Overview: Compound auto fluorescence often interferes with screening of the compound library against various biological targets and signaling pathways. Some of these compounds may have fluorophoric properties. Such properties may interfere with the assay outputs resulting in false positives and/or negatives. To decrease such complications and ensure the compound activities are relevant in terms of biological response, the Tox21 10K compound library was screened for auto fluorescence. From the fluorophores used as reporter signals in our screening assays, the auto fluorescence equivalencies of compounds against three fluorophores have been evaluated: Triamterene, Fluorescein and Rose Bengal sodium for blue, green and red fluorescence, respectively. The fluorescence intensities were measured using Excitation/Emission wavelengths at 405/460nm, 485/535nm and 540/590nm for blue, green and red labels, respectively. This assay includes the green fluorescence data.
Tox21 Assay Protocol Summary: 5 uL of culture medium (DMEM containing 10% FBS) per well was dispensed into black wall/clear bottom 1536-well plates using a Multidrop Combi Dispenser (ThermoFisher Scientific, Waltham, MA). After 23 nL compound or DMSO vehicle was transferred into assay plate by a pintool work station (Kalypsys, San Diego, CA), fluorescence intensities in the assay plates were measured by an Envision (PerkinElmer, Shelton, CT) plate reader using three labels for measuring blue, green and red fluorescence at […] 460, 535 and 590nm respectively.
Turning to `COCC(=O)O[C@]1(CCN(C)CCCc2nc3ccccc3[nH]2)CCc2cc(F)ccc2[C@@H]1C(C)C`, the Potency entry is “inactive”. On the same count and under the same terms, the same measure for `CC(C)OC(=O)c1cc(C(=O)OC(C)C)cc([N+](=O)[O-])c1`: “inactive”; for `COC(=O)[C@]1(C)CCC[C@@]2(C)[C@H]1CC=C1C=C(C(C)C)CC[C@@H]12`: “inactive”; for `C[C@]12CC[C@H]3C(=CCc4cc(O)ccc43)[C@@H]1CCC2=O`: “inactive”. The same measure, in the same setting: the same measure for `C(=C/c1ccccc1)/c1ccccc1`: “inactive”; for `COc1cc(C(=O)NS(=O)(=O)c2ccccc2C)ccc1Cc1cn(C)c2ccc(NC(=O)OC3CCCC3)cc12`: “inactive”; for `Cn1cnc2ncnc(N)c21`: “inactive”. Same read-out and setting: in the case of `CC(C)c1ccc(O)c(C(C)C)c1` it was “inactive”; in that of `CCCC(CC)CCCCCCCN` (stereo not given), “inactive”; in that of `Oc1ccc(-c2ccccc2)c(Cl)c1`, “inactive”. For the molecule `COC(=O)CC#N`, the Potency result is “inactive”. Same read-out and setting: the same measure for `CN(C)c1ccc(N=Nc2ccccc2C(=O)O)cc1`: “inactive”; for `O=C1NCN(c2ccccc2)C12CCN(CCCC(c1ccc(F)cc1)c1ccc(F)cc1)CC2`: “inactive”. The same measure, in the same setting: the same measure for `CN(C)CCOC(c1ccccc1)c1ccccc1` (tested in a mixture with another compound): “inactive”. With `Oc1c(Br)cc(Br)c2cccnc12`, the Potency entry was “inactive”.

With `CCOC(=O)C1=C(C)NC(C)=C(C(=O)OCC)C1c1ccccc1/C=C/C(=O)OC(C)(C)C`, the Potency result is “inactive”.

Consider `Cc1ccc(N)cc1O`, for which the Potency entry was “inactive”. Turning to `CC(O)C#CC(C)O` (stereo not given), the Potency result was “inactive”. Same read-out and setting: in the case of `O=C(O)c1cccc(Cl)n1` it was “inactive”; in that of `c1ccc(Nc2cccc3ccccc23)cc1`, “inactive”. Turning to `CCOC(=O)[C@@](C)(N)Cc1ccc(O)c(O)c1`, the activity change is -0.0329% [at 18.6 µM, hits give high values]. For the molecule `CCCSS/C(CCO)=C(\C)N(C=O)Cc1cnc(C)nc1N`, the Potency entry is “inactive”. The same measure, in the same setting: the same measure for `CC(C)(C)CC(C)(C)c1ccccc1O`: “inactive”. On the same count and under the same terms, in the case of `NC(=O)c1ccccc1N` it was “inactive”; in that of `Cc1ccc2ccc3cccc4ccc1c2c34`, “inactive”; in that of `CC(C)c1cccc(C(C)C)c1N1C(=O)c2ccc(O)cc2C1=O`, “inactive”. As for `Cc1c(C)n(Cc2ccccc2)c2ccc(C(=O)OCCN(C)C)cc12`, the Potency result is “inactive”. On to `O=C(O)CCCCCCC(=O)O`, for which the Potency entry is “inactive”. Still for that read-out and setting: in the case of `N#CSCSc1nc2ccccc2s1` it was “inactive”; in that of `CCCCCCCCCCCCCC[n+]1ccccc1`, “inactive”; in that of `O=C1OC(OC(=O)c2cccnc2Nc2cccc(C(F)(F)F)c2)c2ccccc21` (stereo not given), “inactive”. On the same count and under the same terms, the same measure for `O=C(c1ccccc1)c1cc(Cl)ccc1O`: “inactive”; for `NC1(c2ccc(-c3nc4ccn5c(=O)[nH]nc5c4cc3-c3ccccc3)cc2)CCC1`: “inactive”; for `CC1=C(/C=C/C(C)=C/C=C/C(C)=C/C(=O)Nc2ccc(O)cc2)C(C)(C)CCC1`: “inactive”.

Take `NCCCCCCNCCCCCCN`: the Potency entry is “inactive”. On the same count and under the same terms, in the case of `C=CC(=O)OCCC#N` it was “inactive”; in that of `CCN1CCN(c2cc(-c3ccc(F)cc3)c3c(n2)CCCCCC3)CC1`, “inactive”; in that of `CCN(CC)CCNc1ccc(CO)c2sc3ccccc3c(=O)c12`, “inactive”. Still for that read-out and setting: in the case of `Nc1ccc2cc3ccc(N)cc3nc2c1` it was 11.2 µM [fluorescent] (active).

For the molecule `O=C1C=CC(=O)N1c1ccccc1`, the Potency entry is “inactive”.
